PubChem BioAssay (NCI)
About 79,000 compounds went through this panel and 15% of them were active in at least one assay; those are over-represented in the sample as a whole. Unmarked numbers belong to inactive results. Active and inactive are the calls of the source. No stated cut-off is given here; in the data, active means growth inhibition above about 70%; inactive means the rest.

Assay: NCI Yeast Anticancer Drug Screen. Data for the rad50EPP+ strain (AID 151);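 further: 0% = growth of vehicle-treated control cultures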
Conditions: S. cerevisiae rad50 mutant strain, active compounds read high
Method: Growth inhibition of yeast strains with defined genetic alterations is measured as a screen for potential anti-cancer activity. Selected strains with alterations in DNA damage repair or cell cycle control were exposed to compounds and growth inhibition was measured relative to vehicle treated controls. The strain used in this assay is rad50EPP+

For `c1cc2c(cc1C1OC[C@H]3[C@@H](c4ccc5c(c4)OCO5)OC[C@@H]13)OCO2` (stereo not given in full), the growth inhibition (at 1.2 µM) was -7%, the growth inhibition (at 3.7 µM) was -16% and the growth inhibition (at 11.0 µM) was 3%. The growth inhibition (at 33.0 µM) was 16% and the growth inhibition (at 100.0 µM) was 2%.

With `CCN(CCCl)CCCCNc1c2ccccc2nc2ccc(OC)cc12` the growth inhibition (at 1.2 µM) was 18%, the growth inhibition (at 3.7 µM) was 39% and the growth inhibition (at 11.0 µM) was 63%. For the same molecule, the growth inhibition (at 33.0 µM) was 77% (active) and the growth inhibition (at 100.0 µM) was 90% (active).

In the case of `COc1ccc(OC)c(/C=C/[N+](=O)[O-])c1`, the growth inhibition (at 1.2 µM) is reported as 29%, the growth inhibition (at 3.7 µM) is reported as 59% and the growth inhibition (at 11.0 µM) is reported as 74% (active). The growth inhibition (at 33.0 µM) was 86% (active) and the growth inhibition (at 100.0 µM) was 99% (active).

In the case of `O=[N+]([O-])c1ccc(C=Cc2ccccc2)cc1.[C-]#[O+].[C-]#[O+].[C-]#[O+].[Cr]`, the growth inhibition (at 1.2 µM) is reported as 10%, the growth inhibition (at 3.7 µM) is reported as 32% and the growth inhibition (at 11.0 µM) is reported as 62%. For the same molecule, the growth inhibition (at 33.0 µM) was 71% (active) and the growth inhibition (at 100.0 µM) was 67%.

With `CCCCN(CCCC)CC(C(C)=O)C(c1ccccc1)c1c(O)c2ccccc2oc1=O` (stereo not given) the growth inhibition (at 1.2 µM) was -7%, the growth inhibition (at 3.7 µM) was -5% and the growth inhibition (at 11.0 µM) was -6%. It also gave a growth inhibition (at 33.0 µM) of -8% and a growth inhibition (at 100.0 µM) of -3%.

`OC1(c2ccccc2)CC2CCC(C1)N2CCCC(O)(c1ccccc1)c1ccccc1` (stereo not given) gave a growth inhibition (at 1.2 µM) of -5%, a growth inhibition (at 3.7 µM) of -3% and a growth inhibition (at 11.0 µM) of 0%. The growth inhibition (at 33.0 µM) was 2% and the growth inhibition (at 100.0 µM) was 5%.

With `CNCC(O)c1ccc(O)c(O)c1.[Pt].c1ccc([PH+](c2ccccc2)c2ccccc2)cc1.c1ccc([PH+](c2ccccc2)c2ccccc2)cc1` the growth inhibition (at 1.2 µM) was 2%, the growth inhibition (at 3.7 µM) was -3% and the growth inhibition (at 11.0 µM) was -21%. For the same molecule, the growth inhibition (at 33.0 µM) was 11% and the growth inhibition (at 100.0 µM) was 93% (active).

For `OC1CCCC2CCC[N-]C12.OC1CCCC2CCC[N-]C12.[O]=[V][OH]` (stereo not given), the growth inhibition (at 1.2 µM) was 47%, the growth inhibition (at 3.7 µM) was 96% (active) and the growth inhibition (at 11.0 µM) was 96% (active). For the same molecule, the growth inhibition (at 33.0 µM) was 95% (active) and the growth inhibition (at 100.0 µM) was 95% (active).
